KCNQ2 inh – inhibitors of rat KCNQ2 potassium channel | O88943 | CHO-K1 KCNQ2, FluxOR thallium flux, 20 min; active compounds read low | B-score at 10 µM | actives 1.1% (n = 310,000);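 active means fluorescence ratio B-score at most minus 3 library SDs, with starting brightness B-score within 2 library SDs, cut at about -5.5 in these data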
KCNQ2 enhance – potentiators of rat KCNQ2 potassium channel; O88943; CHO-K1 KCNQ2, FluxOR thallium flux fluorescence; active compounds read high; B-score at 10 µM; actives 0.54% (n = 310,000);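 active means fluorescence ratio B-score at least 3 SD of library B-scores, with initial fluorescence B-score within 3 of them, cut at about 5.3 in these data; same plate scores as AID 2156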;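 further: B-score of peak minus minimum over baseline fluorescence ratio after K+ and Tl+ stimulus; positive B-score means potentiation of KCNQ2 with more thallium influx and brighter signal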
KCNQ2 block conf – confirmation of rat KCNQ2 potassium channel inhibitors; shares compounds with KCNQ2 inh; actives 57% (n = 1,000); KCNQ2-expressing cells, thallium flux, inhibition; active compounds read low; activity change, negative = inhibition, % at 10 µM;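 further: 0% = vehicle wells and values are ratio percent relative to vehicle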
KCNQ1 spec – selectivity of KCNQ2 inhibitors against human KCNQ1 | shares compounds with KCNQ2 inh | KCNQ1-expressing cells, FluxOR thallium flux fluorescence; active compounds read low | activity change, negative = inhibition, % at 10 µM | actives 15% (n = 1,000) | AID 493026;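 active means activity change at least 3 SD of negative controls below their mean in both duplicate wells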;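 further: CHO cells stably transfected with KCNQ1 and depolarized by potassium stimulus; peak minus minimum fluorescence over baseline after thallium addition; 0% = vehicle negative control and -100% = blank without thallium stimulus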
CHO parental ctr – KCNQ2 inhibitor counter-screen hit in parental CHO cells. shares compounds with KCNQ2 inh. thallium flux counter-screen; active compounds read low. activity change, % at 10 µM. actives 14% (n = 1,000);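 further: 0% = vehicle negative controls with stimulus buffer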
KCNQ2 inh confirm – confirmation of rat KCNQ2 potassium channel inhibitors. shares compounds with KCNQ2 inh. KCNQ2-expressing cells, automated patch clamp current. calls only at 10 µM. actives 49% (n = 550). AID 588531
Kir21 confirm – confirmation of mouse Kir2.1 potassium channel inhibitors | shares compounds with KCNQ2 enhance | Kir2.1-expressing cells, FluxOR thallium flux fluorescence; active compounds read low | Tl flux remaining, % of negative control (active compounds read low), % at 10 µM | actives 41% (n = 2,300) | AID 2032;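 active means Primary-screen hit whose thallium flux fell at least 3 control SD below untreated wells in both duplicates, with normal baseline fluorescence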;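 further: 0% = blank wells without stimulus and 100% = stimulated no-compound controls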
Target sequence (P35561 whole entry, looked up): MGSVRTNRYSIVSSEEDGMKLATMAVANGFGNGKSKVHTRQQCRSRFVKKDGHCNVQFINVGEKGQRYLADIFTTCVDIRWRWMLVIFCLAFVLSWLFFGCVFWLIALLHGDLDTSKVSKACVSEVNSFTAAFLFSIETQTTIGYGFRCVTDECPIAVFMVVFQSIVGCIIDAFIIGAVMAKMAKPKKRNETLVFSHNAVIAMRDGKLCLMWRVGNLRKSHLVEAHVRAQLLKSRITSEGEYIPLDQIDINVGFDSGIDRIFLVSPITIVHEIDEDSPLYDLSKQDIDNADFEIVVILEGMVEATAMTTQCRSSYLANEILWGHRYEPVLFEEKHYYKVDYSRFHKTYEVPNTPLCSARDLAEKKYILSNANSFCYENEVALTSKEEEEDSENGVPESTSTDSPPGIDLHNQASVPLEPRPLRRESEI
HEK293 ctr – alters thallium flux in parental HEK293 cells, Kir2.1 counter-screen; FluxOR signal as % of negative control (100 = no effect), % at 10 µM; actives 19% (n = 2,300); shares compounds with KCNQ2 enhance; AID 2105; FluxOR thallium flux fluorescence; 0% = unstimulated blank wells;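 active means dye signal at least 3 control SD above or below untreated wells in both duplicates, raw fluorescence within 3, either direction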;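 further: percent is based on the flux ratio of peak minus minimum fluorescence over baseline F0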
CHO-K1 Tl ctr – counter-screen for KCNQ2 potentiators: effect in parental CHO-K1 cells. shares compounds with KCNQ2 enhance. FluxOR thallium flux fluorescence; zero = vehicle mean+3SD, 100% = vehicle-minus-blank window. activity increase over 3SD of controls, % at 10 µM. actives 43% (n = 1,200);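 active means signal rise of at least 3 SD above the untreated control mean, in both duplicate wells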;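 further: counter screen of KCNQ2 potentiator hits so any rise reflects channel-independent effects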
KCNQ1 pot spec – human KCNQ1 counter-target activity of KCNQ2 potentiators. shares compounds with KCNQ2 enhance. CHO KCNQ1 stable, FluxOR thallium flux fluorescence; beyond 3SD, as % of vehicle-control signal. activation over 3SD threshold, % at 10 µM. actives 28% (n = 1,200). AID 2283;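 active means fluorescence ratio rise of at least 3 SD of vehicle wells above their mean, in both replicate wells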;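 further: 0% = vehicle mean plus 3 SD and 100% = vehicle minus unstimulated blank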
KCNQ2 pot conf – rat KCNQ2 channel potentiator confirmation; shares compounds with KCNQ2 enhance; actives 68% (n = 1,200); AID 2287; CHO-KCNQ2 cells, FluxOR thallium flux fluorescence; potentiation, less the hit threshold, % at 10 µM;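 active means fluorescence ratio rising 3 SD or more over the vehicle control mean in both replicates, plus primary screen hit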;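 further: peak minus minimum thallium fluorescence divided by baseline after K/Tl stimulus; 0% = vehicle mean plus 3 SD and 100% = vehicle minus unstimulated blank difference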
Kir21 spec – tests whether KCNQ2 potentiators also affect mouse Kir2.1; shares compounds with KCNQ2 enhance; HEK293 Kir2.1, FluxOR thallium flux fluorescence; activity over 3SD threshold, % at 10 µM; actives 2% (n = 1,200);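 active means fluorescence ratio rise of at least 3 SD above the vehicle-control mean, seen in both replicates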;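 further: 0% = vehicle mean plus 3 SD and 100% = vehicle minus no-stimulus blank window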
KCNQ2 W236L MoA – rat KCNQ2 W236L mutant potentiation by KCNQ2 potentiators. CHO KCNQ2-W236L, automated patch clamp current. actives 10% (n = 940). current increase over 3SD of negative controls (%), active compounds read high, % at 25 µM. shares compounds with KCNQ2 enhance;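 active means current increase at least 3 SD of the untreated controls above them in both duplicate recordings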
* = called active by the depositor; ! = a repeat was not active. This is a sample that favours compounds with a hit; in the whole collection about 1.6% have one here. Unless noted, how the calls were made is not given here.

How did CCOc1cc(CNc2nn[nH]n2)ccc1OCC(=O)NC(C)(C)C do in these assays?
KCNQ2 inh: inactive

How did Cc1cc2ncn(CC3CC3(Cl)Cl)c2cc1C (centres undefined) do in these assays?
KCNQ2 inh: inactive; KCNQ2 enhance: 1.1

Results for NCCc1c(-c2ccccc2)n(-c2ccccc2)c2ccccc12 ?
KCNQ2 inh: -7*; KCNQ2 enhance: -7; KCNQ2 block conf: inactive; KCNQ1 spec: inactive; CHO parental ctr: inactive; Kir21 confirm: 15%*; HEK293 ctr: inactive

Results for CCOC(=O)CC1(NC(=O)C2CCC(=O)N(C3CC3)C2)CCCCC1 (centres undefined) ?
KCNQ2 inh: inactive

How did CCCC#CCN1CCN(C23CC4CC(CC(C4)C2)C3)CC1 do in these assays?
KCNQ2 inh: inactive

What do the screens show for `COc1cc(/C=C2\C(=O)ON=C2c2ccccc2)cc(Br)c1O`?
KCNQ2 inh: inactive; KCNQ2 enhance: 2; Kir21 confirm: inactive; HEK293 ctr: 51%*

How did O=C1CSC(c2ccccc2F)N1c1cc(Cl)ccc1O (centres undefined) do in these assays?
KCNQ2 inh: inactive; KCNQ2 enhance: 1; Kir21 confirm: inactive; HEK293 ctr: inactive

How did Cc1ccc(/C=C/C(=O)Nc2ccccc2C(N)=O)cc1 do in these assays?
KCNQ2 inh: inactive; KCNQ2 enhance: 1.3

What do the screens show for `CCOC(=O)CSc1ncc(OC)c(Sc2ccc(Cl)cc2)n1`?
KCNQ2 inh: inactive

What do the screens show for `COc1cccc(NC(=O)CN2CCc3ccccc3C2)c1`?
KCNQ2 inh: inactive

What do the screens show for `COc1ccccc1CNCc1ccc(C)cc1`?
KCNQ2 inh: inactive

Results for Cc1ccc(C)c(CN2CCC(CNC(=O)Nc3ccc(C)c(C)c3)CC2)c1 ?
KCNQ2 inh: inactive; KCNQ2 enhance: 7.6*; Kir21 confirm: inactive; HEK293 ctr: inactive; CHO-K1 Tl ctr: 60*; KCNQ1 pot spec: -11; KCNQ2 pot conf: 10*; Kir21 spec: -31; KCNQ2 W236L MoA: inactive

What do the screens show for `COc1cc2c(cc1Cl)/C(=C\CCN(C)C)c1ccccc1S2`?
KCNQ2 inh: inactive

How did Cc1ccccc1OCc1n(CC(=O)OC2CC(C)CCC2C(C)C)c2ccccc2[n+]1C (centres undefined) do in these assays?
KCNQ2 inh: -11*; KCNQ2 enhance: -11; KCNQ2 block conf: -40%*!; KCNQ1 spec: inactive; CHO parental ctr: inactive; KCNQ2 inh confirm: active; Kir21 confirm: 14%*; HEK293 ctr: inactive
